Test results: PubChem BioAssay (NCATS)
Values without a mark were called inactive. Inconclusive results are not listed. Entries that show only a call come without a potency. Active and inactive are the calls of the source. The call rests on the fitted dose curve; in most records, active means well fitted curve in the direction sought with a large enough effect; inconclusive means small, poorly fitted or top-dose-only effect, or another doubt; inactive means no such curve, though single readings can be large; an effect the other way counts as inactive or inconclusive.

Legend:
[1] = Panc-1005 Cancer Cell Toxicity qHTS against the NCATS CANVASS Library (AID 1347349); further: nearly all actives have a fitted effect of over 60% in size; further: potency means the concentration at half of the fitted maximal effect
Outline: (§1)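 Step one: seed 1000 cells per well. Step two: incubate 4 h. Step three: add test compounds in 11 concentrations. Step four: culture 72 h, then add CellTiter-Glo and record luminescence after 15min.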

[2] = SW1088 Cancer Cell Toxicity qHTS against the NCATS CANVASS Library (AID 1347350); further: nearly all actives have a fitted effect of over 75% in size; further: potency means the concentration at half of the fitted maximal effect
Outline: as §1

[3] = KB-8-5-11 Cancer Cell Toxicity qHTS against the NCATS CANVASS Library (AID 1347364); further: nearly all actives have a fitted effect of over 75% in size; further: potency means the concentration at half of the fitted maximal effect
Outline: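 Viability read as CellTiter-Glo luminescence after 72 h at 37 °C, 5% CO2. 11-point compound series on 500 KB-8-5-11 cells/well in DMEM/10% FBS. Follow-up plating included 1 uM tariquidar in the medium.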

[4] = SDT Cancer Cell Toxicity qHTS against the NCATS CANVASS Library (AID 1347365); further: nearly all actives have a fitted effect of over 60% in size; further: potency means the concentration at half of the fitted maximal effect
Outline: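 Cytotoxicity taken from CellTiterGlo ATP luminescence after 72 hr at 37C, 5% CO2. Canine glioma line SDT, 500 cells/well, treated at 11 concentrations; bortezomib dose series as control.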

[5] = qHTS for ATAD5 Agonist screened against the NCATS CANVASS Library (AID 1347367);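 further: luciferase reporter driven by ATAD5 which rises upon DNA damage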
Outline: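 HEK293T-ATAD5 luc reporter; 2000 cells/well; 5hr settle; cpd 11-pt qHTS; 16hr 37C 5% CO2 dark; viability by CellTiter-Fluor (AFC fluorescence); then luciferase luminescence, 30min RT.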

[6] = biological target: Nuclear receptor subfamily 1 group I member 3 (Homo sapiens) (UniProt Q14994); assay: qHTS for Constitutive Androstane Receptor (CAR) Antagonist screened against the NCATS CANVASS Library (AID 1347372); further: potency means the concentration at half of the fitted maximal effect
Outline: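 Antagonist mode: compound added alongside 50 nM CITCO to HepG2-hCAR-CYP2B6 reporter cells, 24hr at 37C. Viability by CellTiter-Fluor fluorescence, then CAR-driven luciferase by ONE-Glo luminescence.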

[7] = biological target: Nuclear receptor subfamily 1 group I member 3 (Homo sapiens) (UniProt Q14994); assay: qHTS for Constitutive Androstane Receptor (CAR) Agonist screened against the NCATS CANVASS Library (AID 1347373);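 further: every well also contained 1.5 µM PK11195 alongside the test compound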
Outline: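 Agonist mode with 1.5uM PK11195 present: compounds for 24hr on HepG2-hCAR-CYP2B6 cells. CellTiter-Fluor fluorescence (ex 405, em 540 nm) gives viability; ONE-Glo luminescence reports CAR activation.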

[8] = DH5-alpha competent E. coli microbial cell viability qHTS against the NCATS CANVASS Library (AID 1347377); details: outcome: dose series up to 46.1 µM unless noted
Outline: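 Bacterial viability as ATP-dependent luminescence (BacTiter-Glo), read after overnight 37 °C exposure of DH5-alpha competent E. coli to compounds in 11-point titration.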

[9] = Secretion counterscreen for inhibitors of the SERCaMP assay screened against the NCATS CANVASS Library (AID 1347390);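 further: light from luciferase secreted into medium read as a measure of general secretion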; further: potency means the concentration at half of the fitted maximal effect
Outline: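 SH-SY5Y-GLuc STOP cells; 4 h attach; cpds 0.001 - 77 uM (qHTS, 11 pts), 20 h 37C/5% CO2; coelenterazine in glow buffer; luminescence, 5 s exposure.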

[10] = qHTS for inhibitors of ER calcium dysfunction: SERCaMP assay screened against the NCATS CANVASS Library (AID 1347393); further: nearly all actives have a fitted effect of over 40% in size; further: potency means the concentration at half of the fitted maximal effect
Outline: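 Thapsigargin-induced ER calcium depletion drives GLuc-SERCaMP secretion from SH-SY5Y cells; compounds given 16 h beforehand were scored by lowered coelenterazine luminescence after 4 h challenge.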

[11] = qHTS for inhibitors of Wild type Zika virus screened against the NCATS CANVASS Library (AID 1347396);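 further: ATP luminescence of surviving cells so rescue from viral cell killing; series mostly up to about 46 µM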
Outline: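 Using ATP-based luminescence (CellTiter Glo), this screen scores rescue of Vero 766 cells from wild-type Zika killing at 72 h post-infection. Compounds are tested in a concentration series.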

[12] = OV-KATE Cancer Cell Toxicity qHTS against the NCATS CANVASS Library (AID 1347345)
Outline: as §1

[13] = HPAF-II Cancer Cell Toxicity qHTS against the NCATS CANVASS Library (AID 1347346); further: series mostly up to about 38 µM; nearly all actives have a fitted effect of over 55% in size
Outline: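 Cytotoxicity read-out was CellTiter-Glo luminescence after 72 h at 37 degrees C exposure of HPAF-II cells (1000/well) to compounds in an 11-point titration.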

[14] = UWB1.289 Cancer Cell Toxicity qHTS against the NCATS CANVASS Library (AID 1347347); further: nearly all actives have a fitted effect of over 60% in size
Outline: as §1

[15] = U-118MG Cancer Cell Toxicity qHTS against the NCATS CANVASS Library (AID 1347351)
Outline: as §1

[16] = COV-362 Cancer Cell Toxicity qHTS against the NCATS CANVASS Library (AID 1347352); further: series mostly up to about 38 µM
Outline: (§2)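 Toxicity was measured as CellTiter-Glo luminescence after 72 h exposure to an 11-point compound series. Compound was added to 1000 cells/well 4 h after seeding.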

[17] = UWB1.289-WTBRCA1 Cancer Cell Toxicity qHTS against the NCATS CANVASS Library (AID 1347354)
Outline: as §2

[18] = HEK-293 Cancer Cell Toxicity qHTS against the NCATS CANVASS Library (AID 1347355); further: nearly all actives have a fitted effect of over 65% in size; further: potency means the concentration at half of the fitted maximal effect; on outcome: series mostly up to about 46 µM
Outline: as §2

[19] = qHTS for Hypoxia signaling pathway (HIF-1) antagonists against the NCATS CANVASS Library (AID 1347374); further: nearly all actives have a fitted effect of over 60% in size; further: potency means the concentration at half of the fitted maximal effect
Outline: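 Antagonism scored as loss of CoCl2-driven (60 uM stock added) HRE beta-lactamase signal, read by CCF4 FRET at 460/530 nm. Compounds were tested in an 11-point series on ME-180 reporter cells for 17 hrs at 37C, with parallel CellTiter-Glo cytotoxicity.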

[20] = qHTS for Hypoxia signaling pathway (HIF-1) agonists against the NCATS CANVASS Library (AID 1347375)
Outline: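 Beta-lactamase reporter under HRE control in ME-180 cells; compounds (11-point qHTS series) added after 5 hrs plating, then 17 hrs at 37C. FRET substrate read after 2 hr; same-well CellTiter-Glo luminescence gave viability and normalization.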

Sequence of Nuclear receptor subfamily 1 group I member 3 (Homo sapiens) (Q14994 whole entry, looked up): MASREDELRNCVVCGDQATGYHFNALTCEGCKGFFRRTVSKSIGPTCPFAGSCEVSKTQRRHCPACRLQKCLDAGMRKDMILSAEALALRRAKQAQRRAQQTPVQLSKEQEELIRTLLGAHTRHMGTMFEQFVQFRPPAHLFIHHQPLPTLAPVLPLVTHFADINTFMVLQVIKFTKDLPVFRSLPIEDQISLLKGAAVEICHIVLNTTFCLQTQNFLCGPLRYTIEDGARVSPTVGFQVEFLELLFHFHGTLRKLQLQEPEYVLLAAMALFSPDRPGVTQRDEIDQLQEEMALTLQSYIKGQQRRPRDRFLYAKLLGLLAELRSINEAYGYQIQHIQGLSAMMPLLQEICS

Structure (SMILES)	Potency [1]	Potency [2]	Potency [3]	Potency [4]	Potency [5]	Potency [6]	Potency [7]	outcome [8]	Potency [9]	Potency [10]	outcome [11]	Potency [12]	Potency [13]	Potency [14]	Potency [15]	Potency [16]	Potency [17]	Potency [18]	Potency [19]	outcome [20]
C[C@@H]1CC[C@]2(C(=O)O)CC[C@]3(C)C(=C2[C@H]1C)CC[C@@H]1[C@@]2(C)CC[C@H](O)C(C)(C)[C@@H]2CC[C@]13C	21.1 µM (active)	23.7 µM (active)	inactive	inactive	inactive	inactive	inactive	inactive	inactive	inactive	inactive	–	–	–	–	–	–	–	–	–
C=CC(C)(C)C(=O)[C@@H](C)[C@@H]1CC[C@@](C)(C=C)O1	inactive	inactive	inactive	inactive	inactive	inactive	inactive	inactive	inactive	inactive	inactive	inactive	inactive	inactive	inactive	inactive	inactive	inactive	inactive	inactive
COc1cc([C@@H]2c3cc4c(cc3C[C@@]3(O[C@@H]5O[C@H](CO)[C@@H](O)[C@H](O)[C@H]5O)COC(=O)[C@H]23)OCO4)cc(OC)c1OC	–	–	0.0526 µM (active)	0.0418 µM (active)	inactive	0.066 µM (active)	–	inactive	inactive	inactive	–	–	inactive	–	–	–	–	0.0469 µM (active)	inactive	–
Cc1cc(C)c(O)c(C(=O)CC2CC(=O)NC(=O)C2)c1	–	inactive	7.43 µM (active)	1.32 µM (active)	inactive	14.8 µM (active)	inactive	inactive	6.09 µM (active)	–	inactive	–	–	–	–	–	–	3.72 µM (active)	7.47 µM (active)	–
COC1C(C)OC(OCC23C[C@@H]4[C@H](C)CC[C@H]4C4(C=O)CC2C=C(C(C)C)C34C(=O)O)[C@@H](O)[C@H]1O (stereo partly drawn)	inactive	inactive	inactive	inactive	inactive	–	–	inactive	inactive	inactive	inactive	inactive	inactive	inactive	inactive	inactive	inactive	inactive	inactive	inactive
C=C1[C@@]2(C)CC3C4(C)CCC(O)C(C)(C)C4CCC3(C)[C@]1(C(=O)OC)C(=O)C(C)(O)C2=O (stereo partly drawn)	inactive	inactive	inactive	inactive	–	inactive	inactive	inactive	–	8.6 µM (active)	inactive	inactive	inactive	inactive	inactive	inactive	inactive	inactive	inactive	–
C/C(=C\[C@H](C)C(=O)C[C@H](O)CC1CC(=O)NC(=O)C1)[C@@H]1OC(=O)CCCC/C=C/C[C@@H](O)[C@@H]1C	–	inactive	inactive	1.66 µM (active)	inactive	13.2 µM (active)	–	inactive	12.2 µM (active)	inactive	inactive	–	–	–	–	–	–	7.43 µM (active)	4.72 µM (active)	–
